Data: PubChem BioAssay AID1508600 (Functional Genomics Laboratory (NCATS/FGL), 2020)
Hit rate of the full screen: of about 53,000 sequences, about 3,700 (7%) were called active. Many of the other results were omitted from the sample, so actives are more common in it than they were. A number with no mark means an inactive call.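 How the source made its calls: active means gene knockdowns whose robust z-score for IL-1 alpha signal is at least 2 or at most -2, so actives lie on both sides; inactive means the rest.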

assay: Components of the Cytosolic LPS Sensing Pathway: Gene Identification via Genome-wide siRNA Screen; details: RAW264.7 macrophages, IL-1a HTRF, actives lie on both sides, screened at 100 nM (by protocol), cells primed 5 h with Pam3CSK4 first
From the text: Non-canonical inflammasome activation by cytosolic LPS is a critical component of the host response to Gram-negative bacterial infection, however we lack a comprehensive understanding of the cellular processes that control this pathway. Here we describe a genome-wide siRNA screen to identify genes regulating the mouse macrophage IL-1 alpha response to cytosolic LPS.
RAW264.7 cells were maintained in complete DMEM media, comprising DMEM with 4.5 g/L glucose, 10% FBS (Gemini Bio-Products, West Sacramento, CA), 2 mM Glutamine (Lonza) and 20 mM HEPES (Lonza), hereafter complete DMEM.
The RNAi screen was conducted in 384-well format using the Ambion Silencer Mouse Genome siRNA Library (#4391425), which consists of three unique, nonoverlapping, nonpooled siRNAs for each of 17,000 gene targets. siRNA reagents ([…]) were stamped into 384-well white flat-bottom microplates (Corning, 3570) using a Velocity11 VPrep liquid handling system (Agilent) integrated into a BioCel robotic platform (Agilent) in columns 1-22, leaving columns 23-24 empty for negative (Ambion, Negative control #1) and positive (mouse Casp4) controls, respectively. The median value of each plate's negative control column was used to normalize sample wells, and the positive control was used to assess transfection efficiency and assay performance.
Lipofectamine RNAiMAX Transfection Reagent ([…]; Invitrogen) was added in […] serum-free, antibiotic-free media to plate wells using a Thermo Scientific Matrix WellMate and Microplate Stacker. Plates were incubated for 45 min at room temperature to allow for the sufficient formation of siRNA-lipid complexes. Cells were seeded at a density of 1x10^4 cells per well in 20 microL media containing 20% (vol/vol) FBS without antibiotics. The final concentration of siRNA in each well was 100 nM. Cells were cultured for 48h at 37 degrees C in 5% CO2 before addition of […] of TLR ligand Pam3CSK4 for 5 hours. The medium was then removed, replaced with […] growth media and cell were transfected with […] of LipidA and TransIT-TKO (Mirus) for 24 hour. At the end of the LipidA treatment, […] of supernatant was transferred to a 384 Greiner Bio-one non-binding low volume plate and […] of IL-1a HTRF reagent (Cisbio, 62MIL1APEH) was added and incubated at room temperature overnight. The plates were read on an EnVision plate reader (PerkinElmer). Cell viability was measured by adding 20ul Cell Titer Glo to the original plate and running a luminescence read on the EnVision. The quantified IL-1a signal for each siRNA gene-targeted well was divided by the median of the negative control wells and multiplied by 100 to achieve a negative control normalized value for each well/siRNA. This normalized value was then used to generate a robust z-score by first taking the log of each value and then by subtracting the median and dividing by the […].

Going from GGAGUUUUCAGCAACAAAUTT against Fgf5 to CCAACGCGAACGAGAACUATT against C1qb, the z-score rises from -0.829 to -0.0813.

First: CCAGAUAAUAAUUUGGAUGTT against Dhx9
Second: CCUGGAUACCUUCAACUAUTT against Galnt14
The z-score of the first is higher: 0.0852 for the first, -0.209 for the second.

First: CCUAAACCAGUCUUUUCUCTT against Cnep1r1
Second: GCAAAAGCUAAUAAACUUGTT against Acox2
The z-score of the first is lower: 0.369 for the first, 0.921 for the second.

First: GCCUACGAGGACAGUACAATT against Mst1r
Second: GCACUGCAACACUUGGUCCTT against Lcn12
The z-score of the first is higher: 1.16 for the first, -0.99 for the second.

Going from GGCAGACCCAUAAUUAAUCTT against Arsk to GGAAGAUACAAGUCUUUUUTT against Akap12, the z-score rises from -0.567 to 1.85.

Compared with GAGAUAAGAUGGGAAAAAATT against Ssbp2, GGAAAAGCAGACUUGCACCTT against Npm2 is higher in z-score: -0.338 for the first, 0.228 for the second.

Going from GGAAGAAGUUGGAGAUGUUTT against Hsd17b11 to GGAACCUAUUUUUUCGUAUTT against Gen1, the z-score rises from -0.629 to -0.322.

Compared with CCAAGAUUCUCCUGAAUUATT against Plod2, CGGUGAUCAAAGAUAAGAATT against Zkscan5 is lower in z-score: -0.183 for the first, -0.936 for the second.

First: GGUGUGGUCAUUCCAAAUGTT against Ms4a8a
Second: GGAGCUGUGCGGUCUGUUATT against Mul1
The z-score of the first is higher: 0.042 for the first, -0.626 for the second.

Compared with GGAGAAAGUCAAGACCCUCTT against Jund, GGAUGUCUCGGCAUAGUUCTT against Lpar1 is lower in z-score: 0.473 for the first, -0.64 for the second.

First: GGUGAAUGCAAGAUCACCUTT against Myl1
Second: GCAGUCGAUGUCAAGGUUATT against Plekhf2
The z-score of the first is lower: 0.343 for the first, 0.473 for the second.

Going from CGGGAUAGACUAUAAGACUTT against Rab40c to GGAGAUGAGGAAGCUCUUCTT against Usp4, the z-score falls from 0.612 to -0.747.

Compared with “GGUCUACGACCGAUGUUCUTT against 9530003J23Rik”, GGAGUUACCUUUCGAUAGGTT against Exoc5 is lower in z-score: 0.729 for the first, 0.648 for the second.

First: GGGUGCAUAAGCAAGCUGUTT against Nkiras2
Second: GGGAUCAAAGAUCAGUUAATT against Pih1d2
The z-score of the first is lower: -0.992 for the first, -0.98 for the second.

First: CCUAGUGUGUGCUUUUCGGTT against Akr7a5
Second: GGACCCAAGAAGUUUUAUUTT against Zbbx
The z-score of the first is lower: -0.502 for the first, 1.3 for the second.

First: GGAGCAGGUAAACAUGUCUTT against Fpr-rs7
Second: GCCUGAAAGGCCUCACAAATT against Eloa
The z-score of the first is higher: -0.218 for the first, -0.72 for the second.

Compared with GGACUAUGCAGUUUUAUUGTT against Chrac1, CGACCAAAAUCAAAACAGCTT against Defb12 is higher in z-score: -0.201 for the first, -0.093 for the second.

First: GGAACUGGAAGAGAAUGAGTT against Sdc4
Second: GGAGAAGAUAGAAGCUGAGTT against Rad23a
The z-score of the first is higher: 0.862 for the first, -1.66 for the second.

Going from GGACCUAUCAACUGAGUUUTT against Hrc to GGUCAUGGCUACUUCAUCCTT against Dok7, the z-score falls from 1.06 to 0.583.

Going from CCUUUAGAGGAAUUCACUUTT against Npas2 to GCAAAUCCCAGCUCAAUGUTT against Zfp810, the z-score falls from -0.576 to -1.65.

First: CGAAGGACCAGGGAAUCUGTT against Tsg-5
Second: GGAUAAGAGACAAUGAAUUTT against Fut7
The z-score of the first is higher: -0.793 for the first, -1.19 for the second.

For GGUAUUCUAUAAGCUCCUUTT against Dennd1a, the z-score was -2.07 (active).
With GGAUGUGCCAUUGAAGAUCTT against Atg4c the z-score was 2.07 (active).
For GGCUGAAGCGCAAGAGGAATT against Wdr46, the z-score was 2.68 (active).
With GGAACUAGUUUUUAUACUCTT against Igfbp1 the z-score was 2.23 (active).
In the case of GGGUGCAUAUGUUUGAAGCTT against Copb2, the z-score was -2.5 (active).
For GGCUACCAUGGACACAUCATT against Magea7-ps, the z-score was -2.31 (active).
In the case of GCCAGGACAAUCUGACUAUTT against Napsa, the z-score was 3.48 (active).
With CCAAGCAUAUGUGGUUGUUTT against Gpbp1l1 the z-score was -2.01 (active).
For GACAGAGGAAUUUGUCUCCTT against Olfr1120, the z-score was 2.1 (active).
With GCAGUAACUCCGGUAGUAGTT against Daxx the z-score was 5.84 (active).
In the case of GGUCGAGGACAAAAAAAAATT against Dner, the z-score was -2.27 (active).
With GCAGGUGAAAGUGCAGAUCTT against Timm13 the z-score was 3.35 (active).
